# Article PMC7819943, “Rice protein-binding microarrays: a tool to detect cis-acting elements near promoter regions in rice”
# Over roughly 39,000 sequences, “fluorescence intensity (a.u.)” has its median near 4,300; the highest 2% begin near 39,000. This is one part of a sample in which the highest values are shown more often than they occur.
# Biological target: T1, OsSMF1 (Oryza sativa, UniProt Q6ZLB0 1-436)
# T1 sequence: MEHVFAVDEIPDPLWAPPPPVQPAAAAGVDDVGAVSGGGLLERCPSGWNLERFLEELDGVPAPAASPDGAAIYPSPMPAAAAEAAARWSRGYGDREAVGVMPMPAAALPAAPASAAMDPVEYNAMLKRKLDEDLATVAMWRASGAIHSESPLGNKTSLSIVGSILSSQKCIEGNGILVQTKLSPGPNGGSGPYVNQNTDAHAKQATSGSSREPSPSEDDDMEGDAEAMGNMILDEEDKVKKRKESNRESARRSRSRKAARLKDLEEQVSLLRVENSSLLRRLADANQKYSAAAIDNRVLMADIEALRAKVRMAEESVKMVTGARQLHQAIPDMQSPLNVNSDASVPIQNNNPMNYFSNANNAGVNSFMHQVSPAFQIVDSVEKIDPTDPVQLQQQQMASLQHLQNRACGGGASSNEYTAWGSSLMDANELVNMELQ
# Test: protein-binding microarray (RPBM); PBS, 2% BSA, 51.3 ng/ul salmon testes DNA, 50 uM zinc acetate, 200 nM TF, 25 C, 1 h; high values mean tight binding
# Conditions: protein: recombinant; tags: N-terminal polyhistidine and DsRed monomer fusion (pET32a); chain copies: 2; label: CyDye5-dUTP incorporated in the synthesized complementary strand; 3' TTTTT single-stranded linker to array surface; dsDNA, one strand shown
# Method in brief: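 Ni–NTA purification followed expression in E. coli BL21-CodonPlus of transcription factors fused N-terminally to a polyhistidine tag and DsRed. At 200 nM in PBS with 2% BSA, salmon testes DNA and 50 µM zinc acetate, the protein was incubated for 1 h at 25 °C with a custom Agilent array that had been primer-extended with Cy5-dUTP and blocked with 2% BSA. After washing, the array was read on an Axon 4000B scanner. The binding signal is per-feature fluorescence intensity in arbitrary units.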
row,Sequence,binding signal
1,CCACCAGCCCGGTGGGATCCCGCCACGTCAGCGTGACCCGCGGAGTCACCTAGTGCAG,22600 fluorescence intensity (a.u.)
2,CTATGTTTTACACTTACACTCCTATCAAAATCCTACGTTTCGGAGTCACCTAGTGCAG,22600 fluorescence intensity (a.u.)
3,CTCCTCTCCGATGAAGACCTGCCACCGGTCTGAACCATCTCGGAGTCACCTAGTGCAG,64300 fluorescence intensity (a.u.)
4,AATGTAAGTCATTCTAGCATTTCTCATTAACATCAATATGCGGAGTCACCTAGTGCAG,3240 fluorescence intensity (a.u.)
5,ATTTCAATGTCAAGATGAGAAGGGAATTTAAGAGCCTGCACGGAGTCACCTAGTGCAG,22800 fluorescence intensity (a.u.)
6,TCCAAGAAAGTGACCAAGCAAATGACGCAAGTGGTGCACGCGGAGTCACCTAGTGCAG,40200 fluorescence intensity (a.u.)
7,TTCCAACCCGCCCCGTGTGCTGACGTGGCAGCCATGTTGGCGGAGTCACCTAGTGCAG,19300 fluorescence intensity (a.u.)
8,ATATTCCACCAAGCAAAAGCCACATCATGCTGTGCTGTGCCGGAGTCACCTAGTGCAG,6050 fluorescence intensity (a.u.)
9,GCTGCTGCACCACGTCCTTCCTCTTCCTCGCCCCACCACCCGGAGTCACCTAGTGCAG,6380 fluorescence intensity (a.u.)
10,CGGAGAGGGAGAAGGAGAGGAGAGGGGCTGATAGGTGGGGCGGAGTCACCTAGTGCAG,3520 fluorescence intensity (a.u.)
11,TAAAAGCCAAGCACCATCTCGAAGTCTTCTTCCTCCTCCACGGAGTCACCTAGTGCAG,12500 fluorescence intensity (a.u.)
12,ATTTGTCTTATGTATATGCTGTATAGGATCTATGGACGCCCGGAGTCACCTAGTGCAG,3520 fluorescence intensity (a.u.)
13,GATTCGTCTCGCGATTTCCATTCAAACTGTGCAATTAGTTCGGAGTCACCTAGTGCAG,28000 fluorescence intensity (a.u.)
14,TCATACACATACAACTTTTCAGTCACATCATTTACAATTTCGGAGTCACCTAGTGCAG,29000 fluorescence intensity (a.u.)
15,CGTCGAACCGGCGGCGGCCCGCGCCACCCACCCTACCCGCCGGAGTCACCTAGTGCAG,49100 fluorescence intensity (a.u.)
16,TTGAAATGTTTAAGTTGTTTTAAAATTATTCTATATATTTCGGAGTCACCTAGTGCAG,37800 fluorescence intensity (a.u.)
17,TCCTTTGGAACATAAAAGTGACGTAGGCATGCAAATTTGTCGGAGTCACCTAGTGCAG,13700 fluorescence intensity (a.u.)
18,CTGAAATGACCAGAATGCCCCTCCGTCCTACCCCACAATCCGGAGTCACCTAGTGCAG,19900 fluorescence intensity (a.u.)
19,CTTTTGCTCACATGGCGTGCCACCGTGGCGTGCCCGCATGCGGAGTCACCTAGTGCAG,16200 fluorescence intensity (a.u.)
20,CTCCGTGATCGTCATGTCAAGACGCAAAATAAAGAGCAATCGGAGTCACCTAGTGCAG,33400 fluorescence intensity (a.u.)
21,CCATAATCACACTTCAATAGTAGTACTACCACAATTGCATCGGAGTCACCTAGTGCAG,45100 fluorescence intensity (a.u.)
22,ACGCAGCGGGCCAACTCCAACTCATCCCCAGCCTCCACCACGGAGTCACCTAGTGCAG,4360 fluorescence intensity (a.u.)
23,GTATCCATATATCCGATATGACACGCCAAAACTTTACACCCGGAGTCACCTAGTGCAG,4870 fluorescence intensity (a.u.)
